Sampled rows, rich in hits. Any-hit rate of the full collection: about 2.5%.
Efflux pump mplx: inhibitors of Candida efflux pumps in yeast, primary screen, S. cerevisiae, Nile Red, multiplex; inhibition, % at 10 µM; 0.44% of 330,000 active; S. cerevisiae Candida pump triplex;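 active means plate passing quality check with inhibition over a set limit, or well fluorescence over plate mean plus 4 SD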;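 further: Nile Red retained in pooled yeast measured as flow cytometry median fluorescence; 0% = buffer negative control and 100% = Enniatin B positive control; higher means more Nile Red kept so more efflux inhibition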
ATG4B inhibitor: ATG4B protease inhibitors, primary screen, biochemical, fluorescence, uHTS. Cysteine protease ATG4B (Homo sapiens), Q9Y4P1. ATG4B cleavage of LC3-PLA2, NBD-HPC fluorescence, 1 h. inhibition, % at 8.33 µM. 0.51% of 340,000 active. AID 504462, 2011; in the data active means inhibition above about 40%
Target sequence (Q9Y4P1 whole entry, looked up): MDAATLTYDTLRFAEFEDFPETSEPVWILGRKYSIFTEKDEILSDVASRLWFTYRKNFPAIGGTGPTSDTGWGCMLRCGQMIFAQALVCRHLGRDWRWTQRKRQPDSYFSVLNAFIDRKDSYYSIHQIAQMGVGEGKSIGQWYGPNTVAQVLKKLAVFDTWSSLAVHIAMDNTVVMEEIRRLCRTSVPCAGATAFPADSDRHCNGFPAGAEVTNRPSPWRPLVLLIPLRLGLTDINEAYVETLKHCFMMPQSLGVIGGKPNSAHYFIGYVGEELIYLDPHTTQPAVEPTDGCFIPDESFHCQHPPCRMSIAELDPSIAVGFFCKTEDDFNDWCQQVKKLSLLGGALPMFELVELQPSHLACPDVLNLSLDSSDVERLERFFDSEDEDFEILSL
Mot1-301 SUMO: yeast Mot1-301 growth rescue at high temperature, primary screen, SUMOylation pathway inhibitor project, S. cerevisiae, ATP luminescence, 38.5C. 1% of 320,000 active. AID 2716, 2010. growth rescue, % at 18.8 µM. S. cerevisiae Mot1-301 growth rescue; percent above DMSO median, 100 means doubled;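 active means every valid replicate shows activation above 250% relative to neutral control wells; inactive means the rest, any valid replicate at or below 250%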;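 further: OY570 slx delta 5 strain wells were the positive control but not used for scaling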
V-ATPase pH: regulators of yeast V-ATPase proton pumping, primary screen, pHLuorin cytosolic pH fluorescence | S. cerevisiae | response, % at 10 µM | 0.37% of 350,000 active; in the data active means response mostly above about 7.3%, no sharp cut-off; inactive means mostly below about 5.4%; further: actives read high
AI-2 QS modul: Vibrio harveyi AI-2 quorum sensing modulators, primary screen, JMH597 strain, luminescence/OD600 ratio; Vibrio harveyi JMH597 AI-2 luminescence/OD600 ratio, 9 h; active compounds read low; strain lacks LuxN and CqsS sensors; 0 = neutral-control median; activity change, % at 7.5 µM; 0.4% of 300,000 active; in the data active means activity change below about -75%, passing the limit was not always enough;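 further: luminescence divided by OD600 gain over 9 h not by final OD600 alone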
VATPase regulator: yeast V-ATPase proton pumping modulators, confirmation, S. cerevisiae, pH-sensitive GFP, second cherry-pick. shares compounds with V-ATPase pH. S. cerevisiae pHLuorin cytosolic pH, V-ATPase proton transport. response, % at 10 µM. 2% of 980 active. AID 602197, 2012; in the data active means response above about 24%;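 further: plate controls were vehicle wells for no effect and positive control wells for full effect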
Active calls of the source: *; · = no result given.

SMILES	Efflux pump mplx	ATG4B inhibitor	Mot1-301 SUMO	V-ATPase pH	AI-2 QS modul	VATPase regulator
O=c1[nH]n(-c2ccc(Cl)cc2)c(=O)c(Cl)c1Cl	0	10	47	2	41	1
O=C(/C=C/c1cccc([N+](=O)[O-])c1)OCC(=O)N1CCN(C(=O)c2ccco2)CC1	0	7	-15	12*	·	3
CCCCN(C(=O)c1ccc(C)c(S(=O)(=O)N2CCOCC2)c1)c1c(N)n(CCCC)c(=O)[nH]c1=O	0	7	2	-4	10	·
COc1cccc(COc2ccc3c(C)c(Cc4ccccc4)c(=O)oc3c2)c1	0	8	-26	-2	16	·
CC(O)(CS(=O)(=O)Cc1ccccc1)c1ccccc1Cl (configuration not stated)	1	9	-16	6.9*	13	-5
Cc1cc(NS(=O)(=O)c2ccc(NC(=O)CCCOc3ccccc3)cc2)no1	0	-12	3	4	-12	·
C=CCN(c1ccccc1)S(=O)(=O)c1cccc(C(=O)Nc2nnc(SCC)s2)c1	0	3	6	11*	35	-1
CCC(C)C(CO)NCCCn1cnc2c(SC)ncnc21 (configuration not stated)	·	·	·	-1	·	·
O=C(NCC(c1ccco1)N1CCCC1)c1sc2cc(F)ccc2c1Cl (configuration not stated)	0	5	41	8.6*	·	3
CC1CN(CC(O)COc2ccc(C(C)C)cc2)CC(C)O1 (configuration not stated)	0	-12	326*	8.8*	-17	0
CCS(=O)(=O)c1ccc(O)c(NC(=O)CCCC(=O)O)c1	0	-7	1	4	12	·
Cc1nn(Cc2c(F)c(F)c(F)c(F)c2F)c(C)c1NC(=O)c1ccc(COc2ccccc2Cl)cc1	·	8	·	16*	36	0
S=C(NCCc1ccccc1)Nc1ccc(Br)cn1	0	5	0	2	8	·
COc1nc(C)nc(Cl)c1NC1=NCCN1	0	9	-10	-1	8	·
CSc1ccc(Cl)c(C(=O)N(C)CC(=O)Nc2ccc(N3CCOCC3)cc2)c1	0	-2	8	5	7	·
O=C(CCNS(=O)(=O)c1cccc(C(F)(F)F)c1)NC1CC1	0	-6	-14	-5	·	·
O=C1C(C=NC2CC2)=C(O)c2ccccc21	0	-7	5	9.8*	5	0
COc1ccc(NS(=O)(=O)c2cn(C)cn2)cc1	0	-3	3	0	8	·
C[C@@H](C(=O)N1CCN(Cc2ccc3c(c2)OCO3)CC1)n1nnc2ccccc2c1=O	0	-7	18	24*	9	2
C=C(C)C(O)CC/C(C)=C/Cc1c(O)ccc(C(=O)/C=C/c2ccc(O)cc2)c1O (configuration not stated)	0	15	·	5	·	·
c1ccc(CSc2nnc(SCc3ccccn3)s2)nc1	0	-1	1	11*	10	-1
O=C(Oc1ccccc1)c1ccccc1	·	1	·	3	·	·
COc1ccc(S(=O)(=O)N(CC(=O)N2CCN(C)CC2)c2ccc(C)cc2)cc1OC	0	3	7	12*	5	0
C(=NN1CCCCCC1)c1ccc2c(c1)OCO2	·	0	·	0	·	·
Cc1ccc(/C=C/C(=O)OCC(=O)Nc2cccc(S(=O)(=O)N(C)C)c2)o1	0	26	4	-1	20	·
O=C(c1ccco1)N1CCN(Cc2cc(=O)c(OCc3ccc(F)cc3)co2)CC1	0	-8	15	7	16	·
O=C(NN=C1CCCC1)c1[nH]c2ccc(Br)cc2c1-c1ccccc1	0	17	13	-1	21	·
COc1cc(NC(=S)NC(=O)c2ccccc2F)ccc1NC(=O)c1ccco1	0	19	-9	54*	-1	2
CCOc1ccc(C(=O)Nc2ccc(C(=O)N3CCOCC3)cc2)c(OCC)c1	1	-2	1	-2	32	·

Screening results (PubChem BioAssay)
